Measurements published in PubChem BioAssay (NCATS).
Values joined by “and” are separate entries in the source; they are usually repeats but may differ in a detail not shown here. Identical values can stand only once. Results filed as inconclusive are left out. Active and inactive are the calls of the source. Unless noted, calls come from the whole dose curve; as a rule, active = well fitted curve in the direction sought with a large enough effect; inconclusive = small, poorly fitted or top-dose-only effect, or another doubt; inactive = no such curve, though single readings can be large; an effect the other way counts as inactive or inconclusive.

How the values were obtained:
[1] = qHTS profiling of the MIPE4 collection as inhibitors of Plasmodium falciparum (3D7) proliferation (AID 743344; call rule not given here;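 note: scaled between DMSO vehicle wells and 0.29 µM artemisinin as full inhibition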); conditions: P. falciparum 3D7 in erythrocytes, SYBR Green DNA fluorescence, 72 h; at 28.5 µM unless noted
Outline: (§1)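 Erythrocytes infected with P. falciparum (0.3% parasitemia, 2.5% hematocrit) incubated with compounds 72 h at 37 C, 5% CO2. Lysis with saponin/Triton buffer containing SYBR Green I, overnight at room temperature in the dark; DNA fluorescence (485/535 nm) normalised to 0.29 uM artemisinin and DMSO.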

[2] = qHTS profiling of the MIPE4 collection as inhibitors of Plasmodium falciparum (DD2) proliferation (AID 743345; call rule not given here); conditions: P. falciparum Dd2 in erythrocytes, SYBR Green DNA, 72 h; at 28.5 µM unless noted
Outline: as §1

[3] = qHTS profiling of the MIPE4 collection as inhibitors of Plasmodium falciparum (DD2) proliferation (Rep 2) (AID 743346; call rule not given here); conditions: P. falciparum Dd2 in erythrocytes, SYBR Green DNA, 72 h; at 28.5 µM unless noted
Outline: as §1

[4] = qHTS profiling of the MIPE4 collection as inhibitors of Plasmodium falciparum (HB3) proliferation (AID 743347; call rule not given here;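 note: plate controls were DMSO vehicle wells for no effect and artemisinin wells for full effect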); conditions: P. falciparum HB3 in erythrocytes, SYBR Green DNA, 72 h; at 28.5 µM unless noted
Outline: as §1

[5] = High-throughput drug toxicity screening in the BPDCN cell line Cal-1 (AID 1224825; call rule not given here); conditions: Cal-1 BPDCN cell viability, qHTS; at 45.8 µM (top of the series) unless noted
Outline: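 Cal-1 cells, 500 per well in phenol-red-free RPMI with 10% FBS, exposed to compounds for 48 hours at 37C, 5% CO2. Viability read by CellTiter-Glo luminescence; percent activity normalized to DMSO (100%) and 9.2 uM bortezomib final (0%).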

[6] = qHTS assay for measurement of the activity of small molecule inhibitors on Zika virus induced Caspase-3 activity in human iPSC derived neural progenitor cells (hNPCs) (AID 1224857); note: % of control where 0% means no effect; nearly all actives have a fitted effect of over 65% in size
Outline: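 hNPCs seeded 350 cells/well, cultured 16–20 h; compounds added 1 h before ZIKV (2 FFU/cell), 37 C 6 h. Caspase-Glo 3/7 luminescence after 30 min RT; % inhibition from induction scaled to uninfected (0%) and infected (100%) wells.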

[7] = qHTS assay for measurement of the activity of small molecule inhibitors on Zika virus induced Caspase-3 activity in human astrocytoma cells (AID 1224859);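 note: plate controls were ZIKV-infected untreated cells for no effect and uninfected cells for full effect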
Outline: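 Luminescence read-out (Caspase-Glo 3/7, 30 min RT) of caspase activity in SNB-19 cells infected 6 h with ZIKV, 2 FFU/cell, after 1 h compound pretreatment; % inhibition from induction normalised to uninfected (0%) and infected (100%) wells.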

[8] = qHTS profiling for inhibitors of Plasmodium falciparum (DD2) proliferation (AID 743323; call rule not given here); conditions: at 28.7 µM (top of the series), lower = more inhibition
Outline: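 Parasite DNA quantified by SYBR Green fluorescence (ex 485, em 535 nm) after saponin/Triton lysis and overnight dark incubation. Cultures: 0.3% parasitemia, 2.5% hematocrit, 72 h, 37 C; data scaled between DMSO and 0.29 uM artemisinin.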

[9] = qHTS profiling for inhibitors of Plasmodium falciparum (HB3) proliferation (AID 743324); conditions: Plasmodium falciparum HB3 blood-stage proliferation; at 28.7 µM (top of the series);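 note: 100% = DMSO vehicle wells and 0% = artemisinin-treated control wells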
Outline: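 P. falciparum HB3 grown in erythrocytes (0.3% parasitemia, 2.5% hematocrit final) with compound for 72 h at 37 C, 5% CO2. Parasite DNA detected by SYBR Green after saponin/triton lysis overnight; normalized to 0.29 uM artemisinin and DMSO.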

Row | SMILES | parasite growth, % of DMSO control [1] | parasite growth remaining, % of DMSO control (lower = more inhibition) [2] | parasite growth, % of control (lower = inhibition) [3] | growth, % of control [4] | viability (% of control) [5] | Potency [6] | Potency [7] | activity, percent of control [8] | remaining proliferation (% of control), lower = more inhibition [9]
1 | CNCCCC12CCC(c3ccccc31)c1ccccc12 | 16.9% | 21.8% | 21.9% | 7.27% | 13.7% | inactive | inactive |  | 
2 | CCOC(=O)C(C)(C)Oc1ccc(Cl)cc1 | 92.7% | 103% | 78% | 104% | 22.1% | inactive | inactive |  | 
3 | COc1ccccc1N1CCN(CC(O)COc2cccc3ccccc23)CC1 (stereo not given) | 64.9% | 98.8% | 65.8% | 74.7% | 112% | inactive | inactive |  | 
4 | O=c1c(-c2ccc(O)cc2)coc2cc(O)cc(O)c12 | 72.2% | 88.4% | 57.2% | 31.8% | 13.8% | inactive |  |  | 
5 | O=c1c(O)c(-c2ccc(O)c(O)c2)oc2cc(O)cc(O)c12 | 12.8% |  | 9.46% | 11.6% | 34.4% | inactive | inactive | 8.52% and 5.2% | 1.74% and 5.43%
6 | Cc1cc(C(C)(C)C)c(O)c(C)c1CC1=NCCN1 | 80.6% | 95.8% | 68.6% | 98.3% | 110% | inactive | inactive |  | 
7 | CN(Cc1cnc2nc(N)nc(N)c2n1)c1ccc(C(=O)N[C@@H](CCC(=O)O)C(=O)O)cc1 | 8.82% | 7.1% | 8.39% | 19.5% | 9.1% | inactive | inactive |  | 
8 | O=C1Cc2cc(CCN3CCN(c4nsc5ccccc45)CC3)c(Cl)cc2N1 | 14.8% | 21.2% | 20.5% | 9.47% | 94.5% | inactive | inactive |  | 
9 | CN(C)CCC=C1c2ccccc2C=Cc2ccccc21 | 58.1% | 62.8% | 42.4% | 68.3% | 67.7% | inactive | inactive |  | 
10 | N[C@@H](Cc1c[nH]c2ccc(O)cc12)C(=O)O | 101% | 101% | 132% | 99.6% | 35.8% | inactive | inactive |  | 
11 | Cc1cnc(C(=O)NCCc2ccc(S(=O)(=O)NC(=O)NC3CCCCC3)cc2)cn1 | 7.98% | 12.7% | 9.38% | 3.73% | 58.3% | inactive | inactive |  | 
12 | CC12CC3CC(C)(C1)CC(N)(C3)C2 | 176% | 23.6% | 122% | 512% | 17.7% | inactive | inactive |  | 
13 | CN(C)CCOC(c1ccccc1)c1ccccc1 | 90.6% | 39.2% | 41.2% | 100% | 38.8% | inactive | inactive | 32.1% | 
14 | Clc1ccc2c(c1)C(N1CCNCC1)=Nc1ccccc1O2 | 50.7% | 28.9% | 27.9% | 67.9% | 102% | inactive | inactive |  | 
15 | CN(C)c1nc(N(C)C)nc(N(C)C)n1 | 89.4% | 102% | 104% | 101% | 106% | inactive | inactive |  | 
16 | CC1COc2c(N3CCN(C)CC3)c(F)cc3c(=O)c(C(=O)O)cn1c23 (stereo not given) | 59.3% | 84.7% | 76.4% | 76.3% | 42.1% | inactive | inactive |  | 
17 | CC[N+](CC)(CC)CCOc1cccc(OCC[N+](CC)(CC)CC)c1OCC[N+](CC)(CC)CC |  | 104% |  |  | 111% | inactive | inactive |  | 
18 | CC(CCc1ccc(O)cc1)NCCc1ccc(O)c(O)c1 (stereo not given) | 52.3% | 64.4% | 62.7% | 92.8% | 9.22% | inactive | inactive |  | 
19 | O=C1N(c2ccccc2)c2ccccc2C1(Cc1ccncc1)Cc1ccncc1 | 105% | 86.2% | 120% | 106% | 130% | inactive | inactive |  | 
20 | COc1cc2nc(N3CCN(C(=O)C4COc5ccccc5O4)CC3)nc(N)c2cc1OC (stereo not given) | 5.44% | 9.25% | 11.1% | 2.34% | 8.05% | inactive | inactive |  | 
21 | CN(C)CCCN1c2ccccc2CCc2ccc(Cl)cc21 | 19.3% | 12% | 24.6% | 21.5% | 11.8% | inactive | inactive |  | 
22 | OCCN(CCO)c1nc(N2CCCCC2)c2nc(N(CCO)CCO)nc(N3CCCCC3)c2n1 |  |  | 36.9% |  | 95.3% | inactive | inactive |  | 
23 | Nc1nc2c(ncn2COC(CO)CO)c(=O)[nH]1 | 91.1% | 92.5% | 84.9% | 49% | 3.13% | inactive | inactive |  | 
24 | COc1cc2nc(N3CCN(C(=O)c4ccco4)CC3)nc(N)c2cc1OC | 4.68% | 20.6% | 8.89% | 2.87% | 5.38% | inactive | inactive |  | 
25 | Cc1cn([C@H]2C=C[C@@H](CO)O2)c(=O)[nH]c1=O | 325% [at 57.5 µM] | 112% [at 57.5 µM] | 140% [at 57.5 µM] | 618% [at 57.5 µM] | 100% [at 92.2 µM] | inactive | inactive |  | 
26 | O=c1[nH]cc(F)c(=O)[nH]1 |  | 18.8% |  |  | 29.1% | inactive | inactive |  | 
27 | CC1(C)O[C@H]2CC(=O)OC[C@]23[C@H]2CC[C@@]4(C)[C@H](c5ccoc5)OC(=O)[C@H]5O[C@]54[C@]2(C)C(=O)C[C@@H]13 | 86.6% | 122% | 82% | 107% | 118% | inactive | inactive |  | 
28 | O=C(c1ccc(F)cc1)C1CCN(CCn2c(=O)[nH]c3ccccc3c2=O)CC1 | 109% | 19.2% | 104% | 61.3% | 112% | inactive | inactive |  | 
29 | O=C1c2c(O)ccc(O)c2C(=O)c2c(NCCNCCO)ccc(NCCNCCO)c21 | 0.962% | 1.83% | 5.92% | 0.795% | 2.98% | inactive | inactive |  | 
